Results as given in PubChem BioAssay (EPA / NIEHS).
The source made the active and inactive calls. How the source made its calls: active means hit-call score of the fitted dose curve at least 0.9, where 1 is the maximum; inactive means score below 0.9.

Assays:
[1] = read-out: Interferon-inducible T-cell alpha chemoattractant (ITAC), CXCL11 (gene 6373); test: BSK_BE3C_ITAC: BioMAP Diversity Plus: BE3C Assay for Interferon-inducible T-cell alpha chemoattractant (ITAC) Biomarker Activity (AID 2284279); details: primary human bronchial epithelial cells
Experimental: BSK_BE3C is a cell-based, multiplexed-readout assay that uses bronchial epithelial cell, a human lung primary cell, with measurements taken at 24 hours after chemical dosing in a 96-well plate.BSK_BE3C_ITAC is an assay component measured in the BSK_BE3C assay. It measures I-TAC antibody related to regulation of gene expression using ELISA technology.Data from the assay component BSK_BE3C_ITAC was analyzed at the endpoint, BSK_BE3C_ITAC, in the positive analysis fitting direction relative to DMSO as the negative control and baseline of activity. Using a type of binding reporter, gain or loss-of-signal activity can be used to understand protein changes. To generalize the intended target to other relatable targets, this assay endpoint is annotated to the 'cytokine' intended target family, where the subfamily is 'chemotactic factor'.
The levels of cell surface (or secreted, indicated by the prefix "s") biomarker endpoints were measured by ELISA. Overt cytotoxicity to cells in confluent adherent cultures (all systems other than the BT system) was assessed by measuring total protein levels using sulforhodamine B (SRB) staining in parallel cultures at the time of biomarker measurements, indicated as SRB endpoints. For proliferation assays for adherent cell types, individual cell types are cultured at sub-confluence and relative cell numbers quantified by SRB staining at time points optimized for each system (48 h: 3C and CASM3C systems; 72 h: BT and HDF3CGF systems; 96 h: SAg system). SRB was performed by staining cells with 0.1% SRB after fixation with 10% TCA and reading wells at 560 nm.Viability and proliferation of PBMC (T cells) was quantified by Alamar Blue reduction for the SAg and BT systems. […] Then, Alamar Blue (20 uL/well) (Invitrogen, Cat DAL1100) was added for 6 h, and the plates were read with a fluorescence microplate reader at 546/580 nm (excitation/emission). […] Plates were read after 6 h.

[2] = read-out: Interleukin-8 (IL8), CXCL8 (gene 3576); test: BSK_BE3C_IL8: BioMAP Diversity Plus: BE3C Assay for Interleukin-8 (IL8) Biomarker Activity (AID 2284280); details: primary human bronchial epithelial cells
Summary of the method: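 IL-8 signal gain, normalised to DMSO vehicle, was scored after a 24 h chemical exposure of primary human bronchial epithelial cells, with detection by ELISA.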

[3] = read-out: Epidermal growth factor receptor (EGFR), EGFR (gene 1956); test: BSK_BE3C_EGFR: BioMAP Diversity Plus: BE3C Assay for Epidermal growth factor receptor (EGFR) Biomarker Activity (AID 2284281); details: primary human bronchial epithelial cells
Summary of the method: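 Compound is added to human bronchial epithelial cells, cells incubate 24 h, then EGFR is detected by ELISA. Values reflect positive-direction fitting relative to DMSO.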

[4] = read-out: KRT18 (gene 3875); test: BSK_BE3C_Keratin818: BioMAP Diversity Plus: BE3C Assay for Keratin 818 Biomarker Activity (AID 2284282); details: primary human bronchial epithelial cells
Summary of the method: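 BE3C: human bronchial epithelial primary cells, 24 h exposure, Keratin 8/18 ELISA; DMSO = negative control/baseline; cytotoxicity by parallel SRB stain (0.1% SRB after 10% TCA fixation, 560 nm).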

[5] = read-out: Matrix Metallopeptidase 9 (MMP9), MMP9 (gene 4318); test: BSK_BE3C_MMP9: BioMAP Diversity Plus: BE3C Assay for Matrix Metallopeptidase 9 (MMP9) Biomarker Activity (AID 2284283); details: primary human bronchial epithelial cells
Summary of the method: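 MMP9 is measured by ELISA after a 24 h compound exposure of primary human bronchial epithelial cultures. Parallel SRB staining gives overt cytotoxicity. Values fitted in the positive direction against DMSO.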

[6] = read-out: Plasminogen activator inhibitor-1 (PAI1), SERPINE1 (gene 5054); test: BSK_CASM3C_PAI1: BioMAP Diversity Plus: CASM3C Assay for Plasminogen activator inhibitor-1 (PAI1) Biomarker Activity (AID 2284284); details: primary human coronary artery smooth muscle cells;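 further: PAI-1 protein level measured by ELISA 24 h after dosing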
[7] = read-out: Monocyte Chemoattractant Protein-1 (MCP1), CCL2 (gene 6347); test: BSK_hDFCGF_MCP1: BioMAP Diversity Plus: hDFCGF Assay for Monocyte Chemoattractant Protein-1 (MCP1) Biomarker Activity (AID 2284285); details: primary human foreskin fibroblasts
Summary of the method: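 Human foreskin fibroblasts (hDFCGF system) were exposed to compound and secreted MCP-1 was measured by ELISA after 24 hours. Activity was fitted relative to DMSO. Cytotoxicity was checked by SRB total-protein staining in parallel cultures.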

[8] = read-out: Intercellular Adhesion Molecule 1 (ICAM1), ICAM1 (gene 3383); test: BSK_hDFCGF_ICAM1: BioMAP Diversity Plus: hDFCGF Assay for Intercellular Adhesion Molecule 1 (ICAM1) Biomarker Activity (AID 2284287); details: primary human foreskin fibroblasts
Summary of the method: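 Primary human foreskin fibroblasts (hDFCGF system) dosed with chemical; ICAM-1 quantified by ELISA at 24 h relative to DMSO. Parallel SRB total-protein staining to assess overt cytotoxicity.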

[9] = read-out: TIMP metallopeptidase inhibitor 2 (TIMP2), TIMP2 (gene 7077); test: BSK_hDFCGF_TIMP2: BioMAP Diversity Plus: hDFCGF Assay for TIMP metallopeptidase inhibitor 2 (TIMP2) Biomarker Activity (AID 2284289); details: primary human foreskin fibroblasts
Summary of the method: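 Primary human foreskin fibroblasts in the hDFCGF system, dosed for 24 h; TIMP-2 level measured by ELISA, fitted in the positive direction against DMSO; cytotoxicity checked in parallel by sulforhodamine B total protein staining.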

[10] = read-out: Thrombomodulin, THBD (gene 7056); test: BSK_LPS_Thrombomodulin: BioMAP Diversity Plus: LPS Assay for Thrombomodulin Biomarker Activity (AID 2284296)
Summary of the method: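 Human umbilical vein endothelial cells co-cultured with PBMC and stimulated with LPS; cell-surface thrombomodulin measured by ELISA 24 hours after compound. Gain or loss versus DMSO; cytotoxicity checked by SRB staining in parallel cultures.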

Measured: outcome

CCCCOC(=O)COC(=O)c1ccccc1C(=O)OCCCC
inactive: [1] | [2] | [3] | [4] | [5] | [6] | [7] | [8] | [9] | [10] inactive [primary human HUVEC with PBMC]

OCCCCO
inactive: all assays above

O=C(Cc1ccccc1)OCCc1ccccc1
inactive: all assays above
